Assay outcomes: PubChem BioAssay, several laboratories
Shown are actives, neighbours in structure and some others; about 4.9% of the full set was active somewhere.
MPTP block – mitochondrial permeability transition pore inhibitors, primary screen, biochemical, isolated mouse mitochondria, absorbance. Ca2+ swelling absorbance, 30 min. inhibition, % at 10 µM. hit rate 1.4% among 360,000;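 active = inhibition of 50% or more, scaled per plate between neutral and stimulator controls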;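 note: 0% = DMSO wells given calcium and 100% = 1 mM EGTA wells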
dFosB activator – activators of delta FosB homodimer, primary screen, biochemical, fluorescence polarization, TAMRA-CDK5 oligo, single point; Protein FosB (Mus musculus), P13346; purified delta FosB; percent of positive-control signal above neutral wells; activation, % at 25 µM; hit rate 0.99% among 340,000; AID 493131, 2011;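 active = mean activation above about 17%, with every replicate also reaching it, limit read from the data, passing the limit was not always enough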
Target sequence (P13346 whole entry, looked up): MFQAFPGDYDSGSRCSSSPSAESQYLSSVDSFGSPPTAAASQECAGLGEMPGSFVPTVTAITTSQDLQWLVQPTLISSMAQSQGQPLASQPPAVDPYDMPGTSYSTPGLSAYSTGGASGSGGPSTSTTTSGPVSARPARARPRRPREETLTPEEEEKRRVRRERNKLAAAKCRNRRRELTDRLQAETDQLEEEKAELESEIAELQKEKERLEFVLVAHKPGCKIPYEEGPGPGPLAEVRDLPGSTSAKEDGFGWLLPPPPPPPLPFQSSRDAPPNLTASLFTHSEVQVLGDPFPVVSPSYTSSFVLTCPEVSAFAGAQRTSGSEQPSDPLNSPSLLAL
Platelet DG rel – inhibitors of platelet dense granule secretion, primary screen, cell-based, MLPCN, human platelets; human platelet-rich plasma, SFLLRN dense granule ATP release, luminescence; inhibition, %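 (compounds screened at 7.5 µM in platelet-rich plasma)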; hit rate 0.22% among 300,000;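 active = mean replicate score, as percent of positive control, at or above 50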
HSP90 inh – HSP90 inhibitors, primary screen, cell lysate, luminescence; hit rate 0.91% among 290,000; inhibition, % at 5.6 µM; Rabbit reticulocyte lysate, luciferase refolding luminescence, 3 h; Heat shock protein HSP 90 (rabbit reticulocyte lysate; luciferase refolding);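 active = inhibition above the screen-wide mean plus 3 SD, computed separately per campaign, cut at about 16% in these data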;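 note: 0% = DMSO wells and 100% = 60 µM geldanamycin wells; inhibitors lower the luminescence because luciferase stays unfolded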
HSF1 inh – HSF1 inhibitors in luciferase reporter cells, primary screen, cell-based, NIH3T3, luminescence | NIH3T3-HGL HSE-luciferase, MG132-induced, luminescence 8 h; stronger effect = lower value | activity change, negative = inhibition, % at 7.5 µM (by protocol) | hit rate 0.77% among 300,000 | AID 2098, 2009;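 active = more than half of replicate wells show activity change below -50%, luminescence cut by over half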;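 note: luciferase reports HSF-1 transcriptional activity via heat shock element; 0% = median of DMSO wells and -100% = zero luminescence signal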
HSF1 activator – HSF-1 activators, primary screen, NIH3T3-HGL cells, MG132 stress, luminescence, single point; activation, % at 9 µM; hit rate 1.7% among 300,000; NIH3T3-HGL HSF-1 luciferase reporter, 8 h; 100% = twice DMSO control signal;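 active = mean replicate activation of at least 50% with a set share of replicates each reaching 50%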;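 note: 0% = median of the neutral control wells and 100% = twice that signal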
MPTP counter – fluorescence retest of MPTP screen hits in isolated mitochondria, single concentration | inhibition, % at 10 µM | hit rate 78% among 5,000 | shares compounds with MPTP block | membrane potential, Rhodamine 123 fluorescence; in the data active = inhibition above about 22%;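 note: 0% = DMSO vehicle and 100% = positive control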
MPTP swell DR – mitochondrial permeability transition pore inhibitors, dose response, biochemical, absorbance, uHTS hits; shares compounds with MPTP block; isolated mitochondria swelling; IC50, µM; hit rate 58% among 780; AID 651561, 2012; in the data active = IC50 below about 20 µM
MPTP cs DR – fluorescent counter-screen in isolated mitochondria, dose response, counter-screen for MPTP inhibitor project, biochemical, fluorescence, uHTS hits. shares compounds with MPTP block. isolated mitochondria counterscreen, fluorescence read-out. IC50, µM. hit rate 49% among 780; in the data active = IC50 below about 80 µM
The depositor's hits bear a star; i = inactive; . = not tested or not shown.

SMILES	MPTP block	dFosB activator	Platelet DG rel	HSP90 inh	HSF1 inh	HSF1 activator	MPTP counter	others
CCOc1ccc(C(=O)/C=C/c2ccc(OC)c(OC)c2)cc1	0	-8	-1	2	9	26	.
Cc1ccc(C)c(OCc2cc(C(=O)NC3CCOC(C)(C)C3)no2)c1 (stereo unspecified)	0	-5	11	-3	10	19	.
Cc1cccc(NC(=S)NNC(=O)COc2ccc(Cl)cc2Cl)c1	55*	-6	18	0	-3	-1	52*
Cc1cc(C(=O)CSc2nnc(-c3ccc(F)cc3)o2)c(C)n1CC1COc2ccccc2O1 (stereo unspecified)	0	6	-5	1	-8	-12	.
Cc1cccc(-n2ncc3c(N(CCO)CCO)ncnc32)c1	-1	-2	25	-4	7	20	.
Cc1ccccc1NC(=O)c1ccc(S(=O)(=O)N2CCCC2)cc1	-1	-14	2	-5	1	2	.
CCc1ccc(N2CC(C(=O)Nc3ccc4c(c3)OCCO4)CC2=O)cc1 (stereo unspecified)	-1	3	-2	5	-28	-41	.
N/C(=N\OC(=O)c1cccc(F)c1)c1ccccc1	-1	-8	9	-2	13	37	.
CCOC(=O)c1sc(NC(=O)CSc2nc(C)cc(C)n2)c(C#N)c1C	58*	-16	-1	-1	-5	-22	40*
CN(Cc1ccccc1)C(=O)COC(=O)CCC(=O)c1ccc(Cl)cc1	0	-4	.	.	.	.	.
Cc1cc(C)n(C(C)CNC(=O)c2ccc3c(c2)OCO3)n1 (stereo unspecified)	0	-7	-1	4	-3	32	.
Cc1cc(NC(=O)Nc2ccccc2F)ccc1Br	84*	-15	-4	1	-7	19	91*
CC(NC(=O)c1cc(COc2ccc(-n3cncn3)cc2)on1)c1ccc(F)cc1 (stereo unspecified)	0	.	.	.	.	.	.
Fc1ccc(NC(=S)Nc2cc(-c3ccccc3)[nH]n2)cc1Cl	66*	1	22	4	27	47	82*
CCN(CC)S(=O)(=O)c1cc(C(=O)OCC(=O)c2ccc3c(c2)NC(=O)CO3)ccc1Cl	85*	5	1	3	-4	31	59*
O=S(=O)(c1ccc(NC(=S)NC23CC4CC(CC(C4)C2)C3)cc1)N1CCCCC1	90*	.	.	.	.	.	61*
CN(c1ccccc1)S(=O)(=O)c1cccc(NC(=O)Nc2ccc(Cl)cc2C#N)c1	71*	-1	12	0	1	11	86*
CCN(CC)S(=O)(=O)c1cccc(C(=O)N[C@H](C(=O)Nc2nc3ccc(F)cc3s2)C(C)C)c1	55*	2	10	-8	12	24	72*
Cc1nc(N2CCC(C)CC2)c2c(C)c(C(=O)Nc3ccc(C(F)(F)F)cc3)sc2n1	88*	-5	2	0	3	8	38*
CC(C)COC(=O)NCCOC(=O)Nc1cccc(Cl)c1	102*	-5	-4	-1	8	12	100*
Cn1c(=O)c2[nH]c(CCCCCCCCc3nc4ccccc4[nH]3)nc2n(C)c1=O	102*	-8	.	.	.	.	94*
O=C(CCCOc1ccccc1)Nc1cccc(S(=O)(=O)N2CCCCCC2)c1	1	-10	.	.	.	.	.
Cc1ccc(S(=O)(=O)NC(C)C(=O)OCC(=O)N(C)c2ccccc2)cc1 (stereo unspecified)	-2	-4	.	.	.	.	.
Cc1cc(/C=N/n2cnnc2)c(C)n1-c1ccc(OCc2ccc(F)cc2)cc1	99*	-14	-4	1	-2	-7	93*
COc1ccc(CNC(=O)CN2CCN(c3ccccc3)CC2)cc1	0	3	8	12	4	15	.
SMILES	MPTP block	dFosB activator	Platelet DG rel	HSP90 inh	HSF1 inh	HSF1 activator	MPTP counter	others
O=C1/C(=C\c2ccccn2)SC(=S)N1c1ccc(S(=O)(=O)Nc2nccs2)cc1	70*	-21	-1	6	-2	-11	48*
COc1ccc(NS(=O)(=O)c2ccc3oc4ccccc4c3c2)cn1	60*	-3	-1	0	-4	23	64*
Cc1cc(C)c2nc(NC(=O)c3ccc(OCC4CCCO4)cc3)sc2c1 (stereo unspecified)	2	1	2	-3	14	35	.
Cc1cccc(N2CCN(C(=O)C3CCN(S(=O)(=O)N4CCOCC4)CC3)CC2)c1C	3	-5	-3	-6	-12	-5	.
Cc1cc(C)c(O)c(-c2cc(C(=O)Nc3ccc(S(=O)(=O)N4CCOCC4)cc3)[nH]n2)c1	93*	23*	-1	5	-4	1	64*
COc1ccc(NC(=O)Nc2nnc(-c3cccs3)s2)cc1	69*	-5	1	-2	13	23	69*
Cc1ccc(C(=O)OCC(=O)Nc2ccc(N(C)C)cc2)cc1NC(=O)c1ccco1	-1	-14	3	-3	-2	6	.
NS(=O)(=O)c1ccc(CCNC(=O)c2ccc3c(c2)OCO3)cc1	-1	-2	-21	-4	-6	-3	.
Cc1c(Cl)cccc1-c1ccc(CNCc2ccccn2)o1	0	-15	3	-2	21	21	.
OCC1(Cc2ccc(Cl)cc2)CCN(CCCc2ccccc2)CC1	53*	-3	-1	1	-5	1	-10	MPTP swell DR=10*
CC(C)(C)c1ccc(C(=O)N/C(N)=N/c2nc3ccccc3o2)cc1	9	-10	6	7	-1	3	.
COc1ccc(CCNC(=O)c2cc(-c3ccc(Cl)c(Cl)c3)oc2C)cc1	91*	-5	10	3	4	10	91*
